{"source": "the supplement of paper PMC10503962", "data": [{"system": "Trichuris muris adult worms", "test": "mean motility score (Paragon pixel variance) of adult worms (arbitrary units); higher = more motile worms, i.e. less anthelmintic effect; extreme values may be limits of the assay", "conditions": "100 µM; 24 h", "outline": "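Single adult Trichuris muris worms, collected from infected NOD SCID mice, were placed in 96-well plates with 100 μL RPMI-1640 plus antibiotics and drug at 100 μM (1% v/v DMSO), then kept at 37°C and 5% CO2 for 24 h. Plates were filmed on an automated phenotyping platform (200 frames, 100 ms apart). Motility score came from Paragon pixel-variance analysis, averaged across replicate wells. Each drug had three worms in three wells, run on three separate occasions, with vehicle and positive controls.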", "values": [{"smiles": "CC(=O)c1c(C)c2cnc(Nc3ccc(N4CCNCC4)cn3)nc2n(C2CCCC2)c1=O", "note": "[palbociclib]", "mean motility score": 1970}, {"smiles": "OC(CCCN1CCCCC1)(c1ccccc1)c1ccccc1", "note": "[diphenidol]", "mean motility score": 1940}, {"smiles": "CCC(C)n1ncn(-c2ccc(N3CCN(c4ccc(OC[C@H]5CO[C@](Cn6cncn6)(c6ccc(Cl)cc6Cl)O5)cc4)CC3)cc2)c1=O", "note": "(stereo partly drawn) [itraconazole]", "mean motility score": 1700}, {"smiles": "CC1=C(/C=C/C(C)=C/C=C/C(C)=C/CO)C(C)(C)CCC1", "note": "[retinol]", "mean motility score": 2970}, {"smiles": "CCCCOc1ccc(C(=O)CCN2CCCCC2)cc1.Cl", "note": "[dyclonine hydrochloride]", "mean motility score": 3270}, {"smiles": "COC(=O)c1ccccc1O", "note": "[methyl salicylate]", "mean motility score": 3260}, {"smiles": "CS(=O)(=O)OCCCCOS(C)(=O)=O", "note": "[busulfan]", "mean motility score": 3180}, {"smiles": "Cc1ccc(Nc2nccc(N(C)c3ccc4c(C)n(C)nc4c3)n2)cc1S(N)(=O)=O", "note": "[pazopanib]", "mean motility score": 1830}, {"smiles": "COc1cc2nccc(Oc3ccc(NC(=O)NC4CC4)c(Cl)c3)c2cc1C(N)=O", "note": "[lenvatinib]", "mean motility score": 2500}, {"smiles": "NCCCC[C@H](N[C@@H](CCc1ccccc1)C(=O)O)C(=O)N1CCC[C@H]1C(=O)O", "note": "[lisinopril]", "mean motility score": 1970}, {"smiles": "Nc1ccn([C@H]2CC[C@@H](CO)O2)c(=O)n1", "note": "[zalcitabine]", "mean motility score": 3920}, {"smiles": "CCCc1nc(C(C)(C)O)c(C(=O)OCc2oc(=O)oc2C)n1Cc1ccc(-c2ccccc2-c2nnn[nH]2)cc1", "note": "[olmesartan medoxomil]", "mean motility score": 3650}, {"smiles": "O=C(CCCCCCC(=O)Nc1ccccc1)NO", "note": "[vorinostat]", "mean motility score": 1260}, {"smiles": "C=CC(=O)N1CCC[C@@H](n2nc(-c3ccc(Oc4ccccc4)cc3)c3c(N)ncnc32)C1", "note": "[ibrutinib]", "mean motility score": 433}, {"smiles": "CC1(C)[C@@H](O[C@H]2O[C@H](C(=O)O)[C@@H](O)[C@H](O)[C@H]2O[C@@H]2O[C@H](C(=O)O)[C@@H](O)[C@H](O)[C@H]2O)CC[C@]2(C)[C@H]3C(=O)C=C4[C@@H]5C[C@@](C)(C(=O)O)CC[C@]5(C)CC[C@@]4(C)[C@]3(C)CC[C@@H]12", "note": "[glycyrrhizin]", "mean motility score": 1890}, {"smiles": "CN1CCN(CCOc2cc(OC3CCOCC3)c3c(Nc4c(Cl)ccc5c4OCO5)ncnc3c2)CC1", "note": "[saracatinib]", "mean motility score": 1640}, {"smiles": "CCO[C@@H](Cc1ccc(OCCc2ccc(OS(C)(=O)=O)cc2)cc1)C(=O)O", "note": "[tesaglitazar]", "mean motility score": 3880}, {"smiles": "CCC(NC(C)C)C(O)c1ccc(O)c2nc(O)ccc12.Cl", "note": "(stereo not drawn) [procaterol hydrochloride]", "mean motility score": 2060}, {"smiles": "CN(C)CC[C@@H](c1ccc(Cl)cc1)c1ccccn1.O=C(O)/C=C\\C(=O)O", "note": "[dexchlorpheniramine maleate]", "mean motility score": 1140}, {"smiles": "CC(=O)OC(C)C[N+](C)(C)C.[Cl-]", "note": "(stereo not drawn) [methacholine chloride]", "mean motility score": 2220}, {"smiles": "Cc1cn(-c2cc(NC(=O)c3ccc(C)c(Nc4nccc(-c5cccnc5)n4)c3)cc(C(F)(F)F)c2)cn1", "note": "[nilotinib]", "mean motility score": 2370}, {"smiles": "Cc1cc(CC(=O)[O-])n(C)c1C(=O)c1ccc(Cl)cc1.[Na+]", "note": "[zomepirac sodium]", "mean motility score": 2840}, {"smiles": "O=C(NCCO[N+](=O)[O-])c1cccnc1", "note": "[nicorandil]", "mean motility score": 2790}, {"smiles": "N=C(N)NC(=N)NCCc1ccccc1", "note": "[phenformin]", "mean motility score": 4260}, {"smiles": "CN1CCN(CCCN2c3ccccc3Sc3ccc(C(F)(F)F)cc32)CC1.Cl.Cl", "note": "[trifluoperazine dihydrochloride]", "mean motility score": 0}, {"smiles": "Cc1cc2cc3c(C)cc(=O)oc3c(C)c2o1", "note": "[trioxsalen]", "mean motility score": 2070}, {"smiles": "CCN[C@H]1C[C@H](C)S(=O)(=O)c2sc(S(N)(=O)=O)cc21", "note": "[dorzolamide]", "mean motility score": 2540}, {"smiles": "CCN(Cc1ccncc1)C(=O)C(CO)c1ccccc1", "note": "(stereo not drawn) [tropicamide]", "mean motility score": 2030}, {"smiles": "CN1CCN(CC/C=C2/c3ccccc3Sc3ccc(S(=O)(=O)N(C)C)cc32)CC1", "note": "[thiothixene]", "mean motility score": 1030}, {"smiles": "Cc1cc(Nc2ncc(Cl)c(Nc3ccccc3S(=O)(=O)C(C)C)n2)c(OC(C)C)cc1C1CCNCC1", "note": "[ceritinib]", "mean motility score": 1.33}, {"smiles": "CCCCNc1cc(C(=O)O)cc(S(N)(=O)=O)c1Oc1ccccc1", "note": "[bumetanide]", "mean motility score": 4880}, {"smiles": "Cc1ccccc1C(OCCN(C)C)c1ccccc1.Cl", "note": "(stereo not drawn) [orphenadrine hydrochloride]", "mean motility score": 1810}, {"smiles": "O=P(O)(O)C(O)(Cn1ccnc1)P(=O)(O)O", "note": "[zoledronic acid]", "mean motility score": 1210}, {"smiles": "C(=C\\c1ccccc1)/CN1CCN(C(c2ccccc2)c2ccccc2)CC1", "note": "[cinnarizine]", "mean motility score": 1640}, {"smiles": "COc1ccc2[nH]cc(CCNC(C)=O)c2c1", "note": "[melatonin]", "mean motility score": 4410}, {"smiles": "C[C@](N)(Cc1ccc(O)c(O)c1)C(=O)O", "note": "[methyldopa]", "mean motility score": 4060}, {"smiles": "OCCN(CCO)c1nc(N2CCCCC2)c2nc(N(CCO)CCO)nc(N3CCCCC3)c2n1", "note": "[dipyridamole]", "mean motility score": 2870}, {"smiles": "CO[C@@]1(NC(=O)CSCC#N)C(=O)N2C(C(=O)[O-])=C(CSc3nnnn3C)CS[C@@H]21.[Na+]", "note": "[cefmetazole sodium]", "mean motility score": 2040}]}]}
